G9a block = G9a (human) methyltransferase inhibition | 350,000 tested, 8.8% active | G9a H3K9 monomethylation, AlphaScreen, 2 h | AID 504332 | Q96KQ7 | Potency, µM (doses to about 102 µM), without a hit: top-dose activity, negative = inhibition, hits mostly inhibitors; further: on the % scale 0 is the no-effect control and ±100 the full control effect; nearly all actives have a fitted effect of over 75% in size
Target sequence (Q96KQ7 913-1193 limits assumed): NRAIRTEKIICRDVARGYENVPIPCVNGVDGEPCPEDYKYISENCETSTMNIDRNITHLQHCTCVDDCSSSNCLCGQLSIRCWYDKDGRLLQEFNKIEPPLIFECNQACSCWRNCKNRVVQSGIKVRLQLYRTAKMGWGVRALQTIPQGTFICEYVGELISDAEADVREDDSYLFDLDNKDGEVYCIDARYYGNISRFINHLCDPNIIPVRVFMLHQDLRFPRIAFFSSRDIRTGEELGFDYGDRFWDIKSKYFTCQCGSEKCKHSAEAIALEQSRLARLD
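AlphaScreen detection with an anti-monomethyl H3K9 antibody quantified product after a 2 h room-temperature reaction containing 500 nM biotinylated H3K9 peptide, 20 µM SAM and 20 nM enzyme, which had been preincubated 15 min with compound.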
L3MBTL1 block = inhibitors of human L3MBTL1; Q9Y468; AlphaScreen L3MBTL1–H3K9me1 peptide binding; 230,000 tested, 0.66% active; Potency, µM (top dose mostly 57.1 µM), without a hit: at the highest dose activity, negative = inhibition, usual class: inhibitors; further: on the % scale 0 is the no-effect control and ±100 the full control effect; nearly all actives have a fitted effect of over 60% in size
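Read-out is AlphaScreen signal from streptavidin donor and nickel chelate acceptor beads (10 ug/mL final each) bridging L3MBTL1 (50 nM) and biotinylated K9-monomethylated H3(1-15) peptide (75 nM), after 30 min compound exposure at room temperature.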
BAZ2B block = inhibitors of human BAZ2B bromodomain; Q9UIF8; AlphaScreen BAZ2B-H3K14Ac peptide displacement; Potency, µM (doses to about 114 µM), inactives show at the highest dose activity change, negative = inhibition, usual class: inhibitors; 360,000 tested, 4.4% active; AID 504333; further: on the % scale 0 is the no-effect control and ±100 the full control effect; nearly all actives have a fitted effect of over 60% in size
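AlphaScreen displacement: compounds (up to 110uM) incubated 30 min at room temperature with a preformed 50 nM BAZ2B/50 nM biotinylated H3K14Ac peptide complex in PBS pH 7.4 with Tween-20. Donor and acceptor beads at 10 ug/mL final added, 20 min light-protected before reading.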
HP1b binding inh = HP1-beta chromodomain-methylated histone interaction inhibition; P83916; AlphaScreen HP1-beta / biotin-H3K9me3 peptide binding; Potency, µM (highest dose often 114 µM), for the others: at the highest dose activity change, negative = inhibition, most hits filed as inhibitors; 390,000 tested, 0.56% active; further: nearly all actives have a fitted effect of over 70% in size
Target sequence (P83916 whole entry, looked up): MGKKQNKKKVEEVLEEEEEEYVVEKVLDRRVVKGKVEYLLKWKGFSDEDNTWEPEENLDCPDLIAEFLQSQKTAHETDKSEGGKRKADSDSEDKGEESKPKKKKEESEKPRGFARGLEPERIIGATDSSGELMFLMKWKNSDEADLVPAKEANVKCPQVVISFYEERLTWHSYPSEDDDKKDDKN
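HP1-beta protein (50 nM final) preincubated 30 min at room temperature with biotinylated H3(1-18)K9me3 peptide (50 nM) in PBS pH 7.4, 0.01% Tween-20, then compound added for 30 min. AlphaScreen streptavidin donor/nickel chelate acceptor beads (10 ug/mL final), 30 min dark, luminescence read.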
JMJD2A Tudor = JMJD2A Tudor domain (human) inhibition; 390,000 tested, 4.4% active; AlphaScreen JMJD2A-Tudor / H3K4me3 peptide binding; O75164; Potency, µM (highest dose often 114 µM), for the others: at the highest dose activity change, negative = inhibition, usual class: inhibitors; AID 504339; further: on the % scale 0 is the no-effect control and ±100 the full control effect; nearly all actives have a fitted effect of over 50% in size
Sfp inh = Sfp phosphopantetheinyl transferase inhibition; Q9F4F7; 310,000 tested, 3.5% active; Biochemical Sfp PPTase activity, qHTS; Potency, µM, inactives show largest response in the series, negative = inhibition, usual class: inhibitors;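 further: the enzyme is Sfp with the accession as filed and its product quenches rhodamine fluorescence; 0% = enzyme reaction without inhibitor and -100% = no enzyme wells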
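Buffer: 50 mM Hepes-Na pH 7.6, 10 mM MgCl2, 0.01% Nonidet P-40, 0.01% BSA. Enzyme 15 nM, pre-exposed to compound 15 min; substrates then added and fluorescence change tracked over 30 min.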
Starred values were filed as active, the others as inactive; ? = inconclusive; . = not tested or not shown; [ ] = remark or other dose. Sampled rows, rich in hits. Any-hit rate of the full collection: about 12%. The call rests on the fitted dose curve; in most records, active means well fitted curve in the direction sought with a large enough effect; inconclusive means small, poorly fitted or top-dose-only effect, or another doubt; inactive means no such curve, though single readings can be large; an effect the other way counts as inactive or inconclusive. Potency means the concentration at half of the fitted maximal effect.

SMILES | G9a block | L3MBTL1 block | BAZ2B block | HP1b binding inh | JMJD2A Tudor | Sfp inh
NC(=S)NN=C1c2cc(OCCN3CCOCC3)ccc2-c2ccc(OCCN3CCOCC3)cc21 | 31.6µM* | . | 39.8µM* | ? | ? | -6.7%
COc1ccc(C(C(=O)NC2CCCCC2)N(Cc2ccco2)C(=O)c2ccccn2)c(OC)c1 (stereo unspecified) | 10µM* | . | 2.4% | 21.4% | -3.9% | 11.8%
CCC(=O)N1CCCc2cc(S(=O)(=O)Nc3ccc(C)c(C)c3)ccc21 | -25.7%[59 µM] | . | . | 11.1% | -24.3% | .
Cn1c(N)c(C(=O)/C=C/c2ccccc2)c(=O)[nH]c1=O | ? | 2.9% | -2.1% | -23.8% | -24.0% | 50.1µM*
COc1ccc(C(=O)c2ccc(OC)c(OC)c2)cc1OC | 99.2%[59 µM] | -3.5% | -30.2% | 22.4% | -3.0% | 16.0%
CC(C)Cn1nnnc1S(=O)(=O)Cc1ccccc1 | . | . | . | . | . | 3.0%
Cc1ccc2oc(=O)c3cc(C(=O)Nc4cccc(C#N)c4)sc3c2c1 | -0.2%[59 µM] | . | -30.0% | 43.7% | 2.7% | .
NCCCC(N)CC(=O)NC1CNC(=O)C(C2CC(O)N=C(N)N2)NC(=O)/C(=C/NC(N)=O)NC(=O)C(CO)NC(=O)C(CO)NC1=O (stereo unspecified) | 28.0%[59 µM] | . | . | . | . | 10.3%
Cc1ccc(N(C)S(=O)(=O)c2ccc3[nH]c4c(c3c2)CCCC4)cc1 | ? | . | ? | -9.7% | ? | .
CCCn1c(=O)c2sccc2n2c(CCCC(=O)N3CCN(c4ccccc4)CC3)nnc12 | 8.1%[59 µM] | . | -11.0% | 32.3% | -2.9% | .
COc1cc(-c2nnc(SCC(=O)N3CCCc4ccccc43)o2)cc(OC)c1OC | 9.7%[59 µM] | . | -16.7% | 10.6% | -14.4% | .
Cc1ccc(C)c(S(=O)(=O)c2cnc(SCC(=O)Nc3ccc(F)cc3F)[nH]c2=O)c1 | -1.0%[59 µM] | . | 1.9% | 28.4% | -17.1% | .
COc1ccc2nc(SCC(=O)Nc3cc(OC)c(OC)cc3C(=O)O)c(C)cc2c1 | 56.2µM* | -9.8% | -30.8% | 19.6% | ? | 79.4µM*
O=C(N/N=C/c1c[nH]c2ccccc12)C1CC1c1ccccc1 (stereo unspecified) | ? | 3.4% | -27.1% | 5.6% | -33.1% | 16.8%
CCCNC(=O)Nc1ccccc1SC | 39.8µM* | 5.1% | -18.5% | 19.6% | -16.3% | -15.4%
Cn1c(=O)c2[nH]c(Nc3ccccc3)nc2n(C)c1=O | 4.6%[59 µM] | ? | 4.3% | 23.7% | -8.8% | ?
Cc1c(C(=O)NCc2n[nH]c(=S)n2-c2ccc(F)cc2)cccc1[N+](=O)[O-] | 10µM* | . | 2.9% | 52.1% | 39.8µM* | 20.3%
CC1(C)O[C@@H]2[C@H](O1)[C@@H](COS(=O)(=O)O)O[C@H]2n1cnc2c(N)ncnc21 | -11.1%[2.33 µM] | 7.2% | -10.1% | . | . | .
Cc1cc(C(=O)N/N=C2\CC(=O)c3ccccc32)c(C)n1-c1ccc(F)cc1 | 50.1µM* | . | 39.8µM* | 27.7% | -4.4%[11.4 µM] | 1.1%
N#CC1=C(S)N(c2ccc(F)cc2)C(c2cccs2)NC1=O (stereo unspecified) | 15.8µM* | . | 4.7% | 37.5% | -19.7%[57.1 µM] | 56.2µM*
CN(Cc1ccccc1)c1ccc2cc(S(=O)(=O)N3CCCCC3)ccc2n1 | 20.0%[59 µM] | . | 7.5% | 42.6% | 21.8% | .
CC(C)(C)c1cc(Br)ccc1OCC(=O)Nc1ncn[nH]1 | 20.1% | . | 2.0% | 33.6% | -7.0% | 20.5%
O=C(COC(=O)/C=C/c1cccs1)Nc1nc(-c2cccc(Br)c2)cs1 | 18.2%[59 µM] | . | -1.8% | 35.4% | -7.7% | 19.4%
Cc1cccc(OCC(=O)Nc2ccc(S(=O)(=O)N3CCCC3)cc2)c1 | 31.6µM* | -7.8% | -9.2% | 37.9% | -9.6% | ?
Cc1nn(-c2ccccc2)c(C)c1C1C(C#N)=C(N)Oc2n[nH]c(C)c21 (stereo unspecified) | ? | -2.1% | -20.4% | 30.6% | -5.7% | 8.6%
CCOC(=O)C1=C(O)/C(=C\c2ccc(CNC(=O)C(=O)Nc3ccc(C)c(C)c3)o2)N=C1C | 44.7µM* | . | -38.9% | . | . | -26.2%
CCCOc1ccc(-c2c(=O)n(O)c3ccccc3[n+]2[O-])cc1 | 9.0%[0.501 µM] | -4.8%[2.29 µM] | ? | -18.0% | 56.2µM* | -20.6%

Screening data as filed in PubChem.
